# Screening results from PubChem BioAssay.
# Most compounds without a hit are left out; they make up all but 3.4% or so of the library.
# GPR151 ag: activators of human GPR151, primary screen, cell-based, PathHunter beta-arrestin, luminescence; AID 1508602, 2020; activation, % at 11.2 µM; hit rate 1% among 650,000; G-protein coupled receptor 151 (Homo sapiens), Q8TDV0; PathHunter beta-arrestin GPR151 cells; in the data active = activation above about 4.9%;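 note: 0% = median of compound wells and 100% = cells with positive control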
# Target sequence (Q8TDV0 whole entry, looked up): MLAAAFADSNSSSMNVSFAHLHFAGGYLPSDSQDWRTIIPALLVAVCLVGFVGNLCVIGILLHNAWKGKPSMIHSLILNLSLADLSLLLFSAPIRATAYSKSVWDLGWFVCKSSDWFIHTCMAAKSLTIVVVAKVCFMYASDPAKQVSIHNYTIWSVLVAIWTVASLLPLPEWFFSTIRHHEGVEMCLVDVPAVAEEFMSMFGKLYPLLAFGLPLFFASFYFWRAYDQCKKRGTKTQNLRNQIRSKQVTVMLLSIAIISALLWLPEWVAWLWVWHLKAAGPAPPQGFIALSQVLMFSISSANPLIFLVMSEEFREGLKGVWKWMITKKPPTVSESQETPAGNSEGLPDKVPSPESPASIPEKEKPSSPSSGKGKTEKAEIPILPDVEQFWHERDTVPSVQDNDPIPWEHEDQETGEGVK
# MITF primary: MITF inhibitors, primary screen, biochemical, AlphaScreen, human. inhibition, % at 2.6 µM. AlphaScreen MITF homodimerization, bead proximity signal. hit rate 0.91% among 650,000. Microphthalmia-associated transcription factor (Homo sapiens), O75030; in the data active = inhibition above about 50%;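 note: 0% = vehicle wells with protein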
# TEAD-YAP inh: TEAD-YAP interaction inhibition, primary screen, TEAD-YAP interaction inhibitor project, luminescence, HEK-TIYL cells. TEAD-Gal4/YAP UAS-luciferase luminescence. inhibition, % at 9.12 µM. hit rate 1.4% among 640,000; in the data active = inhibition above about 32%;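 note: 0% = median of test compound wells and 100% = reference inhibitor wells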
# FBW7 activator: FBW7 E3 ligase activators, primary screen, biochemical, AlphaScreen, human; AlphaScreen FBW7–phospho-cyclin E peptide binding, activator screen; F-box/WD repeat-containing protein 7 (Homo sapiens), Q969H0; AID 1259310, 2017; normalized activity (activation), % at 26.1 µM; hit rate 0.13% among 650,000; in the data active = normalized activity above about 1.9%;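 note: purified mutant Fbw7 with reduced substrate affinity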
# * = called active by the depositor; ! = not confirmed by another sample.
SMILES,GPR151 ag,MITF primary,TEAD-YAP inh,FBW7 activator
CCOc1ccc(C(=O)N2CCN=C2SCc2ccc(F)cc2)cc1,-1,4,2,0
CC1CN(C(=O)c2c(NC(=O)c3ccccc3Cl)sc3c2CCC(C(C)(C)C)C3)CC(C)O1 (stereo not drawn),1,1,73*,0
COc1ccc(C2CC(=O)C3=C(C2)NC(C)=C(C(=O)OC2CCCCC2)C3c2cccc([N+](=O)[O-])c2)cc1OC (stereo not drawn),-1,11,35*,0
CCc1ccc2nc(N3CCC(C(=O)NC(C)C)CC3)sc2c1,1,-10,40*,0
COc1cccc(Nc2cc(C)nc3ccc(Cl)cc23)c1,0,8,44*,0
O=C(Oc1c(Br)cc(Br)cc1Br)c1ccc([N+](=O)[O-])cc1Cl,1,22,5,0
CC(=NCCCN1CCOCC1)c1c(C)[nH]n(-c2nc3ccccc3s2)c1=O,-8,0,33*!,-2
Nc1c(C(=O)Nc2cccc3ccccc23)sc2nc3c(cc12)C(=O)CCC3,-1,0,61*,0
COc1ccccc1-c1cc2ccccc2oc1=O,0,2,-13,0
O=C(NN1C(=O)/C(=C\c2ccco2)SC1=S)c1ccccc1Cl,0,35,1,0
C=CCNc1nc(N)c(C(N)=NC#N)s1,2,-1,74*,0
COc1ccc(-c2cc(Nc3ccc(Oc4ccccc4)cc3)nc(N)n2)cn1,2,6,44*,0
Cc1cccc(Cc2nnc(CCC(=O)NCCc3nc(C)c4c(n3)CCC4)o2)c1,1,-8,-2,0
CC1(c2cccc(Cc3cccc(C4(C)CCCCC4)c3O)c2O)CCCCC1,-2,12,6,0
Cc1ccnc(NC(c2ccc3c(c2)OCO3)c2ccc3cccnc3c2O)c1 (stereo not drawn),1,28,82*,0
CC(=O)Nc1ccc(Nc2nc(Nc3ccncn3)nc3c2ncn3-c2ccccc2)cc1,2,5,14,5.1*
CCCCCc1c2c(C)c(C(=O)OCC)nc-2cc2n1CC(C)=C2C,2,6,41*,0
CC(C)NC(=O)c1nn2c(c1Br)NC(c1cccs1)CC2C(F)(F)F (stereo not drawn),0,-2,0,0
COc1ccc(/C=N/NC(=O)c2cccnc2)cc1CN1CCN(c2ccc(F)cc2)CC1,0,8,3,0
Cc1cc(=O)n2c(CCNC(=O)c3c(F)cccc3F)csc2n1,3,3,9,0
COc1cc(Nc2nc(Cl)nc3c2ncn3-c2ccsc2)cc(OC)c1OC,1,10,35*,0
O=C(CN1N=C(c2ccccc2)CCC1=O)NCCCN1CCCC1,-2,-8,-7,0
Cc1cc(C)c2nc(SCC(=O)Nc3sccc3C(N)=O)cc(C)c2c1,1,-4,45*,0
CCCOc1ccc(N2C(=O)CC(N3CCN(c4cccc(Cl)c4)CC3)C2=O)cc1 (stereo not drawn),0,7,-2,0
O=C(NCCCN1CCc2ccccc2C1)Nc1ccc(Br)cc1,0,-10,-15,3.1*
SMILES,GPR151 ag,MITF primary,TEAD-YAP inh,FBW7 activator
COc1cccc(C2=NN3C(C2)c2cccc(OC)c2OC3c2cc(OC)c(OC)c(OC)c2)c1 (stereo not drawn),-1,3,32*,0
CC(C)Cn1c(=O)[nH]c2ncc(-c3cccc4cccnc34)nc21,-1,21,-2,0
NC(=O)c1cc2cc([N+](=O)[O-])ccc2oc1=Nc1cccc(C(F)(F)F)c1,0,-22,-1,0
CC(=O)Nc1ccc(Nc2nc(Nc3ccccn3)nc3c2ncn3-c2ccsc2)cc1,-1,-3,45*,0
COc1ccc(N2C(=O)NC(=O)/C(=C/c3cc(Cl)c(O)c(OC)c3)C2=O)cc1,1,4,-3,0
O=C(Nc1cc(NC(=O)C2CCCCC2)cc(C(=O)N2CCCCC2)c1)C1CCCCC1,2,-3,2,0
CCOc1cc(CN2CCN(S(=O)(=O)CC)CC2)ccc1OC,0,35,3,0
CC(C)Cc1cc(C(=O)Nc2cccc(O)c2)no1,-1,5,87*,0
CC1=NN(c2ccccc2)C(=O)C1C(=O)c1ccccc1 (stereo not drawn),-1,6,25,0
O=C1c2ccccc2CN1c1cccc2ccccc12,1,1,-2,0
Cc1ccc(/C=C2/SC(=S)N(CCS(=O)(=O)O)C2=O)o1,1,56*,6,-1
COc1cccc(C(=O)Nc2nc3ccc(-c4cn[nH]c4)cc3s2)c1,0,8,25,0
CN(C)c1ccc(/C=C/c2sc3ccc4ccccc4c3[n+]2C)cc1,-1,18,53*,0
Cc1cccc2c(=O)nc3n(c12)CC(O)=C3c1nc2ccccc2[nH]1,0,2,-5,0
Cc1cc(C)c2[nH]c(C)c(CN3CCCC3)c(=O)c2c1,0,-13,1,0
CC(C)n1c(SCc2ccccc2Cl)nc2c1c(=O)[nH]c(=O)n2C,1,4,43*,0
COc1cccc(N2CCN(c3cc(C)nc4ncnn34)CC2)c1,-1,0,14,0
CN1C(C(=O)NCc2ccc3c(c2)OCO3)CC(c2ccc(F)cc2)NS1(=O)=O (stereo not drawn),0,7,2,0
Fc1cccc(Cl)c1Cc1noc(/C=C/c2ccc(Br)cc2)n1,-2,-3,-4,1
COC(=O)CNc1ncnc2c1nnn2Cc1ccccc1Cl,0,6,21,0
CCCN(CCC)CCCNC(=O)C1CCC(=O)N1C(C)C (stereo not drawn),1,0,-10,0
COc1cccc(/C=N/n2c(-c3ccco3)n[nH]c2=S)c1,0,3,7,0
COc1cc(C2CC(=O)N3CN(C4CCCCC4)CSC3=C2C#N)ccc1O (stereo not drawn),0,5,-7,0
COCCn1c(C)cc(C(=O)COC(=O)c2ccccc2Nc2ccccc2)c1C,-1,13,75*,0
O=C(Nc1ccccc1C(F)(F)F)c1ccc(-n2cccn2)cc1,1,9,-58,0
CC1=C(C(=O)OC(C)C)C(c2cccc(Oc3ccccc3)c2)C(C(=O)OC(C)C)=C(C)N1,-1,-6,7,0
CCOC(=O)c1c(C)[nH]c(C(=O)CSc2nccn2C)c1C,-7,-6,87*,0
COc1cc(S(=O)(=O)Nc2cccc3cn[nH]c23)ccc1F,-1,-6,52*,0
COc1ccc(/C(C)=N/NC(=O)c2ccccc2[N+](=O)[O-])c(OC)c1,1,3,12,0
